# TDP1 cell noCPT: qHTS for Inhibitors of human tyrosyl-DNA phosphodiesterase 1 (TDP1): qHTS in cells in absence of CPT. DT40 Tdp1-/- hTDP1 cells, no CPT, ATP luminescence, 48 h. Potency, µM (highest dose often 46.2 µM), for inactives: top-dose activity change, negative = growth inhibition, hits mostly inhibitors. 420,000 compounds, 15% hits. AID 686978, 2013; further: potency means the concentration at half of the fitted maximal effect; nearly all actives have a fitted effect of over 55% in size
#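 Stably hTDP1-transfected Tdp1-null chicken DT40 cells were treated with library compounds minus camptothecin and grown for at least 48 hr at 37 °C, after which cellular ATP was quantified by luminescence.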
# TDP1 cell CPT: qHTS for Inhibitors of human tyrosyl-DNA phosphodiesterase 1 (TDP1): qHTS in cells in presence of CPT | 420,000 compounds, 12% hits | Potency, µM (top dose mostly 46.2 µM), for inactives: top-dose activity change, negative = growth inhibition, hits mostly inhibitors | chicken DT40 Tdp1-/-;hTDP1 cells + 20 nM CPT, ATP luminescence, 48 h; further: potency means the concentration at half of the fitted maximal effect; nearly all actives have a fitted effect of over 55% in size
#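 Cell growth measured by CellTiter-Glo luminescence after a minimum 48 h, 37 C compound exposure with 20 nM CPT in Tdp1-knockout DT40 cells stably expressing hTDP1, seeded 400/well; qHTS titration format.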
# HT1080 IDH1KD tx: qHTS for induction of synthetic lethality in tumor cells producing 2HG: qHTS for the HT-1080-IDH1KD cell line. 360,000 compounds, 2% hits. HT-1080 IDH1 knockdown viability, ATP luminescence, 48 h. Potency, µM (series often up to 46.1 µM), for the others: top-dose activity, negative = toxicity, hits mostly cytotoxic. AID 686971, 2013;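 further: potency means the concentration at half of the fitted maximal effect; 0% = DMSO wells and -100% = cell-free medium wells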
#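 Knockdown cells (IDH1KD HT-1080) received compounds 2 h after plating at 750 cells/well and were kept 48 h at 37 °C in 5% FBS RPMI. A CellTiter-Glo luminescence read gave % activity for curve fitting.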
# HT1080-NT tox: qHTS for induction of synthetic lethality in tumor cells producing 2HG: qHTS for the HT-1080-NT fibrosarcoma cell line; HT-1080-NT fibrosarcoma viability, CellTiter-Glo ATP luminescence, 48 h; Potency, µM (series often up to 46.1 µM), inactives show at the highest dose activity, negative = less viability, most hits filed as cytotoxic; 360,000 compounds, 1.6% hits;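 further: NT is the 2HG producing partner of a matched IDH1 knockdown line; potency means the concentration at half of the fitted maximal effect; 0% = DMSO-treated cells and -100% = media-only wells without cells; nearly all actives have a fitted effect of over 55% in size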
#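 A 48-hour cytotoxicity screen used HT-1080-NT cells plated 2 hours before compound delivery. ATP-based CellTiter-Glo luminescence measured viability, normalized to DMSO and no-cell controls.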
# IL-1B inflam inh: qHTS for Inhibitors of Inflammasome Signaling: IL-1-beta AlphaLISA Primary Screen; THP-1 LPS/ATP IL-1B secretion, AlphaLISA, 16 h; stronger effect = lower value; activity change, % at 57.5 µM; 360,000 compounds, 4.7% hits; AID 743279, 2014; in the data active means activity change below about -50%; inconclusive means mostly about -30% to -49%
#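 THP-1 cells pretreated 1 hr with compounds (up to 57.5 uM final), then stimulated with LPS (250 ng/mL final) plus ATP (1.25 mM final); secreted IL-1B measured by AlphaLISA after 16 hr, decreased signal indicating inhibition.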
# * hit, by the source's call; ? = inconclusive; nt = no result given; [ ] = remark or other dose. Shown are actives, neighbours in structure and some others; about 19% of the full set was active somewhere. Unless noted, the call rests on the fitted dose curve; in most records, active means well fitted curve in the direction sought with a large enough effect; inconclusive means small, poorly fitted or top-dose-only effect, or another doubt; inactive means no such curve, though single readings can be large; an effect the other way counts as inactive or inconclusive. Unless noted, on the % scale 0 is the no-effect control and ±100 the full control effect.
SMILES,TDP1 cell noCPT,TDP1 cell CPT,HT1080 IDH1KD tx,HT1080-NT tox,IL-1B inflam inh
COc1ccc(CNC(=O)CS(=O)(=O)Cc2nc(-c3cccc(OC)c3)oc2C)cc1,?,?,-14%,0%,15
Cc1cccc(N2CCN(C(=O)c3cc(S(=O)(=O)N4CCOCC4)cn3C)CC2)c1C,?,?,-1%,0%,?
O=[N+]([O-])c1ccccc1/C=N/Nc1nc(N2CCCC2)nc(N2CCCC2)n1,?,?,-23%,-21%,17
O=C(O)CSc1c2c(nc3cc(C(=O)Nc4ccc(F)c(Cl)c4)ccc13)CCC2,-2%,11%,nt,nt,nt
COc1ccc(OC)c(/C=C/C(=O)OCC(=O)NCc2ccccc2)c1,-24%,-30%,16%,4%,3
COc1cccc(-c2cn3c(n2)sc2cc(C(=O)NCCc4ccc(OC)c(OC)c4)ccc23)c1,2.3µM*,4.6µM*,nt,nt,nt
COc1ccc(NC(=O)c2c(NC(=O)CCC(=O)O)sc3c2CCCCC3)cc1,-18%,-8%,5%,-15%,40
COc1ccc(-c2c(-c3cc(OC)cc(OC)c3)n(C)c3ccc(-c4ccc(OC)cc4F)cc23)cc1,?,?,2%,3%,-7
O=c1c(Cl)c(N2CCC3(CC2)OCCO3)cnn1C12CC3CC(CC(C3)C1)C2,13µM*,?,4%,1%,4
CCOC(=O)c1cc(C)n(CC2CCC(C(=O)Nc3ccc(C(C)=O)cc3)CC2)c1C (centres undefined),10µM*,12µM*,nt,nt,nt
CCN(CC)C(=O)CSc1nc(-c2cccs2)cc(-c2cccs2)c1C#N,?,23µM*,-3%,-2%,-27
Cc1ccccc1NC(=O)CSc1nc2nccnc2c(=O)n1CCc1c[nH]c2ccccc12,12µM*,23µM*,nt,nt,nt
CN(C)c1ccc(C(=O)C(O)c2ccccc2Cl)cc1 (centres undefined),-29%,5%,-13%,-8%,?
COc1ccc(CNC(=O)c2cnc3sc(N4CCCC4)nn3c2=O)cc1OC,?,9.2µM*,nt,nt,nt
Cc1nn2cc(-c3ccc(Cl)cc3)cnc2c1Cl,-24%,?,22%,25%,0
Cc1ccccc1OCc1nnc2c3cnn(C)c3ncn12,-21%,-22%,9%,11%,-22
CCCCCn1c(C(Cc2ccccc2)NC(=O)COC)nc2ccccc21 (centres undefined),26µM*,18µM*,-10%,7%,8
COC(=O)CCC(C)C1CCC2C3CCC4CC(O)CCC4(C)C3CC(O)C12C (centres undefined),21µM*,13µM*,?,?,-11
CCCCc1ccc(NC(=O)CSc2nc(=O)n(CCN3CCOCC3)c3c2CCC3)cc1,-22%,9%,3%,6%,-70*
COc1ccccc1CNCCCCCCNCCCCCCCCNCCCCCCNCc1ccccc1OC,6.5µM*,13µM*,nt,nt,nt
O=C(COc1ccccc1)N(Cc1cccnc1)c1nc2c(F)cc(F)cc2s1,?,-26%,nt,nt,nt
COc1cccc(C=NNC(=O)CCCC(=O)NN=Cc2cccc(OC)c2)c1,-27%,7%,14%,6%,-18
COc1ccccc1NC(=O)/C(=C/c1cccc([N+](=O)[O-])c1)c1ccccc1,9.2µM*,13µM*,10%,0%,-3
O=C(Cc1ccc(Cl)cc1)NCCc1c[nH]c2ccccc12,?,18µM*,-4%,-2%,1
CCCc1cc(=O)oc2cc(OCC(=O)NC3CCN(Cc4ccccc4)CC3)ccc12,-4%,-23%,13%,3%,3
SMILES,TDP1 cell noCPT,TDP1 cell CPT,HT1080 IDH1KD tx,HT1080-NT tox,IL-1B inflam inh
Cc1cc(C)c(C)c(OCCNCc2ccccc2)c1,?,?,15µM*,?,-93*
Cc1cc(C)c2sc(N(Cc3cccnc3)C(=O)CCOc3ccccc3)nc2c1,?,18µM*,nt,nt,nt
Cc1ccc(Nc2c3c(nc4nncn24)CCC3)cc1,-27%,-8%,nt,nt,nt
COc1cccc(NC(=O)Cn2cnc3c(oc4nc5c(cc43)CCCC5)c2=O)c1,23%,-10%,5%,-3%,0
OC[C@H]1O[C@@H](c2nc3ccc(-c4nc(-c5ccc(Br)cc5)no4)cc3[nH]2)C[C@@H]1O,16µM*,16µM*,18µM*,18µM*,34
CCCNC(=O)C1(C)CCN(C(=O)c2cccnc2Oc2ccccc2)C1 (centres undefined),-11%,-10%,12%,3%,-1
COc1ccc(/C=C/C(=O)Nc2ccc3nc4c(c(Nc5ccccc5OC)c3c2)CCCC4)cc1,3.7µM*,3.3µM*,nt,nt,nt
COC(=O)c1ccc2c(=O)n(CCCCCC(=O)NC(C)C)c(=O)[nH]c2c1,21µM*,?,24%,-13%,6
COc1cccc(C(=O)NNc2nc(C)cc(C)n2)c1,-4%,-4%,1%,5%,0
O=c1[nH]c2c(c3c1CCCC3)CCCC2,-15%,21µM*,-3%,-8%,40
O=C(NC1CCCCC1)C(c1ccccn1)N(C(=O)Cc1cccs1)c1ccc(Cl)cc1 (centres undefined),?,29µM*,?,?,?
O=C(CCC(=O)N/N=C/c1c[nH]c2ccccc12)NCc1ccccc1,-20%,-8%,?,0%,23
CCN(CC)CCCN(Cc1cc2cc3c(cc2[nH]c1=O)OCO3)C(=S)Nc1ccc(OC)cc1,29µM*,-28%,-14%,3%,-71*
O=C(Nc1ccn(Cc2c(F)c(F)cc(F)c2F)n1)c1ccc(COc2ccccc2Cl)cc1,?,?,?,?,-21
CCOP(=O)(OCC)C(Nc1ccc(F)cc1)c1ccccc1 (centres undefined),-30%,-3%,0%,4%,12
C[C@@H](Nc1nc(Cl)nc2nc[nH]c12)c1ccccc1,16µM*,20µM*,nt,nt,nt
C/C(=N\NC(=S)Nc1cccc(C)c1)c1ccco1,?,?,9%,4%,44
